# Inconclusive results are not listed. Active and inactive are the calls of the source. Calls follow the shape of the dose curve; as a rule, active = well fitted inhibition curve with a large enough effect; inconclusive = small, poorly fitted or top-dose-only effect; inactive = flat fitted curve, though single readings scatter.
# Assay: P-glycoprotein substrates identified in KB-8-5-11 adenocarcinoma cell line, qHTS therapeutic library screen (AID 1346987); also: nearly all actives have a fitted effect of over 65% in size
# Conditions: KB-8-5-11 (P-gp overexpressing) viability, CellTiter-Glo, 72 h; series mostly up to 44.5 µM; activity change, negative = cytotoxicity: at the top concentration
# Method in brief: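 Human cervical adenocarcinoma KB-8-5-11 cells, selected in colchicine to over-express P-gp and assayed without it, were exposed for 72 h to titrated compounds. An ATP-based luminescent viability signal gave AC50.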
# % is scaled to controls: 0 for no effect and ±100 for the full control effect; potency is read from the fitted curve at half-maximal effect.
SMILES,"activity change, negative = cytotoxicity",outcome,Potency
C/C=C/C=C/C(O)=C1\C(O)=C(C)C(=O)[C@@]2(C)OC(=O)[C@@](C)(NC(=O)/C=C/C(=O)O)[C@@H]12,2.32% [at 17.3 µM] (inactive),–,–
COc1ccc(CC2NCCc3c2[nH]c2ccc(C)cc32)cc1OC (configuration not stated),-20.8% (inactive),–,–
CNS(=O)(=O)CC1CCC(N(C)c2ncnc3[nH]ccc23)CC1 (configuration not stated),-12.4% (inactive),–,–
CC(C)c1cc(C(=O)N2CC[C@@H](NC(=O)C3CC3)C2)n[nH]1,-0.389% (inactive),–,–
COc1cc(C)c(C(=O)Oc2cc(C)c(C(=O)Oc3cc(C)c(C(=O)NC(C)C(=O)O)c(O)c3)c(O[C@@H]3O[C@H](CO)[C@@H](O)[C@H](O)[C@H]3OC(C)=O)c2)c(OC)c1 (some centres not stated),9.86% [at 17.3 µM] (inactive),–,–
CCC(COC)n1nnc2c(Nc3ccc(OC)cc3C)nc(C)cc21 (configuration not stated),-17.4% (inactive),–,–
COc1ccccc1NC(=O)OCC1CCN(C(=O)OC(C)(C)C)CC1,-19.3% (inactive),–,–
CC(C)=CCC[C@](C)(O[C@@H]1O[C@H](CO)[C@@H](O)[C@H](O)[C@H]1O)[C@H]1CC[C@]2(C)[C@@H]1[C@H](O)CC1[C@@]3(C)CC[C@H](O)C(C)(C)C3[C@@H](O[C@@H]3O[C@H](CO)[C@@H](O)[C@H](O)[C@H]3O)C[C@]12C (some centres not stated),9.51% [at 17.3 µM] (inactive),–,–
CCC(C)C(=O)O[C@H]1CCC=C2C=C[C@H](C)[C@H](CC[C@@H](O)C[C@@H](O)CC(=O)O)[C@H]21 (some centres not stated),-12.2% [at 17.3 µM] (inactive),–,–
CC1OC(OCC2OC(OC3CCC4(C)C(CCC5(C)C4CC=C4C6CC(C)(C)CCC6(C(=O)OC6OC(CO)C(O)C(O)C6O)CCC45C)C3(C)CO)C(O)C(O)C2O)C(O)C(O)C1O (configuration not stated),–,inactive [at 9.29 µM],–
CNC(=O)c1ccccc1Nc1nc(Nc2ccc3c(c2OC)CCC[C@@H](N2CCN(CCO)CC2)C3)ncc1Cl,–,–,10.3 µM (active)
OC[C@@]1(O)CO[C@@H](OC[C@H]2O[C@@H](Oc3c[nH]c4ccccc34)[C@H](O)[C@@H](O)[C@@H]2O)[C@@H]1O,-15.8% [at 17.3 µM] (inactive),–,–
